PREPL inh: inhibitors of human prolyl oligopeptidase-like enzyme PREPL; Q4J6C6; recombinant PREPL, fluorescence polarization activity-based probe; inhibition, % at 5.96 µM; 320,000 compounds, 0.68% hits; AID 2751; in the data active = inhibition above about 43%
Fam108B counter: counter-screen for RBBP9 inhibitors: inhibitors of mouse Fam108B | recombinant Fam108B, FP-Rh probe fluorescence polarization | inhibition, % at 9.51 µM | 300,000 compounds, 0.33% hits | AID 1947;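 active = inhibition above the screen mean inhibition plus 3 SD, computed separately per campaign, cut at about 18% in these data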;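 note: inhibitors lower polarization as less probe binds the enzyme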
GSTO1 counter: GSTO1 inhibition, counter-screen for RBBP9 inhibitors. inhibition, % at 5.96 µM. recombinant GSTO1, activity-based probe fluorescence polarization. 300,000 compounds, 1.1% hits. AID 1974;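 active = inhibition above the campaign mean inhibition plus 3 SD, cut at about 35% in these data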
PME-1 inh: PME-1 (human) inhibition. 320,000 compounds, 0.53% hits. recombinant PME-1, FP-Rh probe fluorescence polarization. inhibition, % at 5.9 µM. Q9Y570;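 active = inhibition above the campaign mean of all compounds plus 3 SD, cut at about 26% in these data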;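 note: competitive labeling of PME-1 active site by serine hydrolase directed probe; inhibitors block probe labeling so polarization falls and inhibition rises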
Target sequence (Q9Y570 whole entry, looked up): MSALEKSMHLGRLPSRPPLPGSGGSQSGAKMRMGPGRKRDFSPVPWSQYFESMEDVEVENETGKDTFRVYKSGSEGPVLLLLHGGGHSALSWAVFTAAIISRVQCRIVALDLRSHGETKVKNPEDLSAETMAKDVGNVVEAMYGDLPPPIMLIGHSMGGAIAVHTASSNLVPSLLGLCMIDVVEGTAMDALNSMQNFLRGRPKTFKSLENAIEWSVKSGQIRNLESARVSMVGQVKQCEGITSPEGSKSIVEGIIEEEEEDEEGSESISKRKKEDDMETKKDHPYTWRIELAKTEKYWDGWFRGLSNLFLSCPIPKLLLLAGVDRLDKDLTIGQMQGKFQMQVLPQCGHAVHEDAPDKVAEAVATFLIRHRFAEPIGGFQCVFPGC
LYPLA2 inh: blocks human lysophospholipase 2, a PME1 counter-screen; O95372; recombinant LYPLA2, FP-Rh probe fluorescence polarization; inhibition, % at 5.9 µM; 320,000 compounds, 0.38% hits;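 active = inhibition above the screen-wide mean plus 3 SD, limit set per campaign, cut at about 26% in these data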
Target sequence (O95372 whole entry, looked up): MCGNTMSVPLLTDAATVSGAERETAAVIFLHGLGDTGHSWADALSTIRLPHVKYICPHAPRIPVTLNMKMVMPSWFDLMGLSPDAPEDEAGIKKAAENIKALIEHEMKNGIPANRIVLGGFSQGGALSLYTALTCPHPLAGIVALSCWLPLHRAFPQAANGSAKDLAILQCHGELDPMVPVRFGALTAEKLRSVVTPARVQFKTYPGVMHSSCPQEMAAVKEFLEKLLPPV
LYPLA1 counter: counter-screen for PME1 inhibitors: inhibitors of human LYPLA1; O75608; recombinant LYPLA1, FP-Rh probe fluorescence polarization; inhibition, % at 5.9 µM; 320,000 compounds, 0.16% hits;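 active = inhibition above the mean of all tested compounds plus 3 SD, set per campaign, cut at about 14% in these data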;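 note: inhibitors block serine hydrolase probe labeling of LYPLA1 so polarization falls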
LYPLA2 confirm: counter-screen for PME1 inhibitors: confirmation of human LYPLA2 inhibitors; shares compounds with LYPLA2 inh; AID 2232; 1,100 compounds, 72% hits; inhibition, % at 5.9 µM; recombinant LYPLA2, FP-Rh probe fluorescence polarization;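 active = mean inhibition across replicates above the hit cutoff set in the primary screen, cut at about 26% in these data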;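 note: blocked labeling of the enzyme by serine hydrolase FP-Rh probe lowers polarization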
LYPLA2 gel ABPP: inhibitors of human LYPLA2; 150 compounds, 30% hits; inhibition, % at 20 µM; rhLYPLA2 in mouse brain proteome, gel ABPP FP-Rh; shares compounds with LYPLA2 inh;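 active = inhibition of LYPLA2 enzyme probe labeling above about 50%, limit read from the data; inactive = inhibition below that limit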;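 note: loss of FP-Rh probe labeling of the LYPLA2 gel band measured as band density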
Each line names hits and unclear results; the compound was inactive in the other large screens (follow-up assays come after a bar, where shown). Hits are enriched below; roughly 2% of the tested compounds scored in any of these assays.

O=C(c1ccc2nsnc2c1)N1CCN(c2ccc([N+](=O)[O-])cc2)CC1	LYPLA2 inh 26.6 | LYPLA2 confirm inactive
Cc1noc(C)c1S(=O)(=O)N1CCCN(C(=O)/C=C/c2ccccc2F)CC1	none (no result: Fam108B counter, GSTO1 counter)
COc1ccc(CCNc2oc(-c3ccc(OC)c(OC)c3)nc2P(=O)(OC)OC)cc1OC	LYPLA2 inh 28 | LYPLA2 confirm inactive
CCCC(=O)Nc1ccc(C(=O)COC(=O)C2CC2C)cc1 (centres undefined)	LYPLA2 inh 29 (no result: Fam108B counter, GSTO1 counter) | LYPLA2 confirm 28
O=[N+]([O-])c1cnc(Nc2ccc(Cl)cn2)c([N+](=O)[O-])c1	LYPLA2 inh 29 | LYPLA2 confirm 32
Cc1coc2c1C(=O)C(=O)c1c-2ccc2c1CCCC2(C)C	LYPLA2 inh 35 | LYPLA2 confirm 56
Cc1ccc(N2CC(C(=O)NCCN3CCOCC3)CC2=O)cc1C (centres undefined)	none
COC(=O)CSc1nccc(C)n1	LYPLA2 inh 43.7 | LYPLA2 confirm inactive
CCCN(CCC)S(=O)(=O)c1ccc(N2CCCC2=O)c([N+](=O)[O-])c1	none
COCCN(C(=O)CSc1ccc2c(c1)OCCO2)c1c(N)n(CC(C)C)c(=O)[nH]c1=O	none (no result: Fam108B counter, GSTO1 counter, PME-1 inh, LYPLA2 inh, LYPLA1 counter)
O=C1O/C(=C/c2ccccc2)c2ccccc21	none
O=C(CNc1ccc(Br)cc1)Nc1ccc(S(=O)(=O)N2CCCC2)cc1	LYPLA2 inh 28.8 (no result: Fam108B counter, GSTO1 counter) | LYPLA2 confirm inactive
CC(=O)N1c2ccc(S(=O)(=O)NCC3CCC(C(=O)NCc4ccc(C)cc4)CC3)cc2CC1C (centres undefined)	LYPLA2 inh 28 | LYPLA2 confirm 28
Cc1ccc(NC(=O)c2ccc3c(c2)N(CC(=O)NC(C)C)C(=O)C(C)(C)O3)cc1	none
Cc1cc(C)cc(N=Cc2[nH]c3ccc(Br)c(Cl)c3c2O)c1	none
O=C1NC(c2ccc(Cl)cc2)=COc2ccccc21	LYPLA2 inh 36 | LYPLA2 confirm 30
Cc1cc(C)c(S(=O)(=O)N2CCN(S(=O)(=O)N3CCOCC3)CC2)c(C)c1	none
CCOC(=O)N1CCN(C2CCCN(C(=O)c3ccccc3N(C)C)C2)CC1 (centres undefined)	none
Cn1nnnc1SCC(=O)Nc1cc(S(=O)(=O)N2CCCC2)ccc1Cl	none
C/C(=N\NC(=O)c1ccccc1O)c1cccc(NC(=O)c2ccccc2)c1	none
CC1CCCN(C(=O)Cn2nnc(-c3ccc([N+](=O)[O-])cc3)n2)C1 (centres undefined)	none
O=[N+]([O-])c1ccc(CN2CCOCCOCCN(Cc3ccc([N+](=O)[O-])cc3)CCOCC2)cc1	LYPLA2 inh 37 | LYPLA2 confirm inactive
O=C(Nc1ccc(S(=O)(=O)N2CCCC2)cc1)c1c(F)cccc1F	LYPLA2 inh 27.6 | LYPLA2 confirm inactive
COc1ccc(/C=C/c2nc3cc(-c4ccccc4)ccc3o2)cc1O	none
C/C(CCC(C)C)=N\NC(=S)Nc1cc(S(=O)(=O)N2CCOCC2)ccc1N1CCOCC1	LYPLA2 inh 28 | LYPLA2 confirm 62
CN(CC(=O)O/N=C(\N)c1ccc([N+](=O)[O-])cc1)S(=O)(=O)c1ccc2ccccc2c1	LYPLA2 inh 59 | LYPLA2 confirm 63 | LYPLA2 gel ABPP inactive
O=C(CCc1nc2ccccc2c(=O)[nH]1)N1CCN(S(=O)(=O)c2ccc(F)cc2)CC1	none (no result: Fam108B counter, GSTO1 counter)
O=C1Nc2ccc([N+](=O)[O-])cc2OC1CCN1CCN(Cc2ccc3c(c2)OCO3)CC1 (centres undefined)	LYPLA2 inh 72 | LYPLA2 confirm 79 | LYPLA2 gel ABPP 61
CSc1ccc(CC(=O)N2CCC(n3nccc3NC(=O)C3CC3)CC2)cc1	none
Cc1nn(-c2ccccc2)c(C)c1C(=O)OCC(=O)Nc1ccccc1	LYPLA2 inh 39 (no result: Fam108B counter, GSTO1 counter) | LYPLA2 confirm inactive
COC(=O)CNC(=O)COC(=O)c1ccc(Cl)nc1	none
CC(=O)Nc1ccccc1O	none
COc1cccc(NC(=O)COC(=O)c2c(-c3ccccc3)noc2C)c1	LYPLA2 inh 28 | LYPLA2 confirm inactive
COc1ccc(/C=N/N2CCN(Cc3ccc(C)cc3)CC2)cc1Br	LYPLA2 inh 26 | LYPLA2 confirm inactive
COc1cccc(-n2c(SCC(N)=O)nc3c([nH]c4ccccc43)c2=O)c1	LYPLA2 inh 174 | LYPLA2 confirm inactive
O=C(CCc1ccccc1)NC(=S)Nc1cc(C(F)(F)F)ccc1N1CCOCC1	LYPLA2 inh 30.9 | LYPLA2 confirm inactive
Cc1c(NC(=S)NC(=O)c2ccc(COc3ccccc3)cc2)cccc1C(=O)O	LYPLA2 inh 30.2 | LYPLA2 confirm inactive
CC(C(=O)NC(N)=O)N1C(=O)NC(c2ccccc2)(c2ccccc2)C1=O (centres undefined)	none
CCOc1ccc(NC(=O)CN(C)C(=O)c2cc3c(s2)CCC(C)C3)cc1OCC (centres undefined)	none (no result: Fam108B counter, GSTO1 counter)
Clc1ccc(Oc2cccc(/C=N/n3cnnc3)c2)cc1	LYPLA2 inh 37 | LYPLA2 confirm 32
C[C@H](CO)N1C[C@H](C)[C@@H](CN(C)C(=O)Nc2ccc3c(c2)OCO3)Oc2c(NS(=O)(=O)c3ccc(F)cc3)cccc2C1=O	none (no result: Fam108B counter, GSTO1 counter, PME-1 inh, LYPLA2 inh, LYPLA1 counter)
O=[N+]([O-])c1ccc(Oc2ccc(-c3nnco3)cc2)c(Cl)c1	LYPLA2 inh 32.5 | LYPLA2 confirm inactive
CC(C)C1Cc2ccccc2-c2[nH]c(=S)[nH]c(=O)c21 (centres undefined)	none
CCOC(=O)N1CCN(C(c2ccc(C(C)C)cc2)c2sc3nc(C)nn3c2O)CC1 (centres undefined)	LYPLA2 inh 68.6 | LYPLA2 confirm 67.4
COc1ccc(N2CCN(CCCNC(=O)c3cc4sccc4n3C)CC2)cc1	LYPLA2 inh 33.1 | LYPLA2 confirm 32.1
COc1cccc(N(C(=O)Cc2cccs2)C(C(=O)NC2CCCC2)c2ccncc2)c1 (centres undefined)	none
CC(C)C(NC(=O)c1ccccc1NC(=O)c1ccccc1)C(=O)NCCCn1ccnc1 (centres undefined)	LYPLA2 inh 29 | LYPLA2 confirm inactive
COc1ccc(N2CCN(C(=O)c3cc4c(s3)-c3ccccc3S(=O)(=O)C4)CC2)cc1	LYPLA2 inh 89 | LYPLA2 confirm 97 | LYPLA2 gel ABPP 100
O=C(C1CCC(CNS(=O)(=O)c2cccc3nsnc23)CC1)N1CC=C(c2ccccc2)CC1 (centres undefined)	LYPLA2 inh 42 | LYPLA2 confirm 41
Cc1ccc(NC(=O)CN(C)C(=O)C(C)N2CCN(Cc3ccccc3C)CC2)cc1 (centres undefined)	none (no result: Fam108B counter, GSTO1 counter)
COc1ccc(CC2CC(=O)N(c3ccc(C)cc3)C2=O)cc1 (centres undefined)	none
